Results from PubChem BioAssay (NCI).
Values joined by “and” are separate entries in the source; they are usually repeats but may differ in a detail not shown here. Equal values may be shown once. The panel holds about 83,000 compounds, 20% with a hit somewhere; the sample as a whole holds those more often.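 Method: cells in 96-well plates; compound added at one concentration; 48 h incubation; percent growth measured; values under 10 scored active.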 Active and inactive are the calls of the source.

How the values were obtained:
Assay in all cases: NCI-60 one-dose screen, 48 h (100 = growth as untreated, 0 = no growth, -100 = all killed)
[1] = system: HCT-15 colon
[2] = system: HT29 colon
[3] = system: SNB-75 CNS
[4] = system: SNB-19 CNS
[5] = system: U251 CNS
[6] = system: PC-3 prostate; conditions: 10 µM unless noted
[7] = system: SK-MEL-5 melanoma
[8] = system: UACC-62 melanoma
[9] = system: LOX IMVI melanoma; conditions: 10 µM unless noted
[10] = system: SK-MEL-28 melanoma
[11] = system: SK-MEL-2 melanoma; conditions: 10 µM unless noted
[12] = system: EKVX NSCLC
[13] = system: SN12C renal
[14] = system: UO-31 renal
[15] = system: TK-10 renal; conditions: 10 µM unless noted
[16] = system: ACHN renal
[17] = system: CAKI-1 renal; conditions: 10 µM unless noted
[18] = system: A498 renal
[19] = system: HL-60(TB) leukemia; conditions: 10 µM unless noted
[20] = system: CCRF-CEM leukemia

Measured: growth

O=C(O)C(F)F
inactive: [1]; 10 µM unless noted 106% | [2]; 10 µM unless noted 100% | [3]; 10 µM unless noted 113% | [4]; 10 µM unless noted 111% | [5]; 10 µM unless noted 108% | [6] 105% | [7]; 10 µM unless noted 99.7% | [8]; 10 µM unless noted 102% | [9] 99% | [10]; 10 µM unless noted 116% | [11] 120% | [12]; 10 µM unless noted 101% | [13]; 10 µM unless noted 104% | [14]; 10 µM unless noted 94.9% | [15] 97.7% | [16]; 10 µM unless noted 116% | [17] 102% | [18]; 10 µM unless noted 84.4% | [19] 96% | [20]; 10 µM unless noted 110%

CCC1CCC(=O)O1 (centres undefined)
inactive: [1]; 10 µM unless noted 98.1% and 105% | [2]; 10 µM unless noted 107% and 110% | [3]; 10 µM unless noted 86% and 96.4% | [4]; 10 µM unless noted 115% and 113% | [5]; 10 µM unless noted 97% and 108% | [6] 97.8% and 105% | [7]; 10 µM unless noted 103% and 104% | [8]; 10 µM unless noted 114% | [9] 97.5% and 103% | [10]; 10 µM unless noted 104% and 115% | [11] 94.8% and 114% | [12]; 10 µM unless noted 111% | [13]; 10 µM unless noted 108% and 109% | [14]; 10 µM unless noted 85.5% and 95% | [15] 105% and 109% | [16]; 10 µM unless noted 105% and 109% | [17] 104% | [18]; 10 µM unless noted 96.5% and 98.6% | [19] 78% and 109% | [20]; 10 µM unless noted 116%

CCCN1C(=O)NC(=O)C(CC)(N2C(=O)c3c(F)c(F)c(F)c(F)c3C2=O)C1=O (centres undefined)
active: [1]; 10 µM unless noted -51.8% | [2]; 10 µM unless noted -66.6% | [3]; 10 µM unless noted -52.1% | [4]; 10 µM unless noted -94.9% | [5]; 10 µM unless noted -48% | [6] -59.2% | [7]; 10 µM unless noted -91.7% | [8]; 10 µM unless noted -68.6% | [9] -55.9% | [10]; 10 µM unless noted -93.7% | [11] -65.2% | [12]; 10 µM unless noted -44.4% | [13]; 10 µM unless noted -72.7% | [14]; 10 µM unless noted -98.8% | [15] -76.4% | [16]; 10 µM unless noted -79.4% | [17] -89.9% | [18]; 10 µM unless noted -85.3% | [19] -80.1% | [20]; 10 µM unless noted -56.7%

CCCC(C)SP(=S)(SC(C)CCC)SC(C)CCC (centres undefined)
inactive: [1]; 10 µM unless noted 103% | [2]; 10 µM unless noted 100% | [3]; 10 µM unless noted 106% | [4]; 10 µM unless noted 108% | [5]; 10 µM unless noted 103% | [6] 99.8% | [7]; 10 µM unless noted 91.9% | [8]; 10 µM unless noted 101% | [9] 93.6% | [10]; 10 µM unless noted 107% | [11] 107% | [12]; 10 µM unless noted 96.7% | [13]; 10 µM unless noted 108% | [14]; 10 µM unless noted 93% | [15] 104% | [16]; 10 µM unless noted 113% | [17] 104% | [18]; 10 µM unless noted 113% | [19] 106% | [20]; 10 µM unless noted 103%

CC(=O)OCC1OC([S-])C(OC(C)=O)C(OC(C)=O)C1OC(C)=O.[Au+].c1ccc(CN2[CH-]N(Cc3ccccc3)C(c3ccccc3)=C2c2ccccc2)cc1
active: [1]; 4.75 µM -57.5% | [1]; 10 µM -79.8% | [2]; 4.75 µM 0.406% | [3]; 10 µM 3.87% | [4]; 4.75 µM -49.9% | [4]; 10 µM -80.3% | [5]; 4.75 µM -72.4% | [5]; 10 µM -84% | [7]; 4.75 µM -50.5% | [8]; 4.75 µM -18.6% | [8]; 10 µM 3.54% | [12]; 4.75 µM 8.29% | [12]; 10 µM -13.6% | [13]; 4.75 µM -15.1% | [13]; 10 µM -49% | [14]; 4.75 µM 3.56% | [14]; 10 µM -70.5% | [16]; 4.75 µM -18.5% | [16]; 10 µM -39.3% | [18]; 4.75 µM -14.7% | [19] -43.5% [4.75 µM] | [20]; 4.75 µM -21%
inactive: [2]; 10 µM 16.4% | [3]; 4.75 µM 26.1% | [7]; 10 µM 16.8% | [10]; 4.75 µM 10% | [10]; 10 µM 20.2% | [18]; 10 µM 50.4% | [20]; 10 µM 17.4%

N#CC(NC(=O)CCl)=C(Cl)Cl
active: [1]; 10 µM unless noted -21.1% | [2]; 10 µM unless noted -49.2% | [5]; 10 µM unless noted 9.19% | [8]; 10 µM unless noted -5.68% | [9] -56.4% | [10]; 10 µM unless noted -39.9% | [12]; 10 µM unless noted -45.3% | [14]; 10 µM unless noted -40% | [15] -13.1% | [16]; 10 µM unless noted -88.7% | [17] -99.4% | [19] -58.3% | [20]; 10 µM unless noted -21.9%
inactive: [3]; 10 µM unless noted 66.6% | [4]; 10 µM unless noted 60.3% | [6] 37.7% | [7]; 10 µM unless noted 25.4% | [11] 51.5% | [13]; 10 µM unless noted 29% | [18]; 10 µM unless noted 63.4%
